Screening data as filed in PubChem.
Most compounds without a hit are left out; they make up all but 3.3% or so of the library.
USP2a block: qHTS Assay for Inhibitors of Ubiquitin-specific Protease USP2a Using CHOP2 as the Reporter; Ubiquitin carboxyl-terminal hydrolase 2 (Homo sapiens), O75604; USP2 core, Ub-CHOP2 coupled fluorogenic reporter, 485/531; Potency, µM (doses to about 38.3 µM), for inactives: at the highest dose activity change, negative = inhibition, actives largely listed as inhibitors; hit rate 0.01% among 330,000; AID 463254, 2010;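 further: potency means the concentration at half of the fitted maximal effect; plate controls were DMSO wells for no effect and full inhibition by NEM control for full effect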
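Deubiquitinase activity read as fluorescence (485/531 nm) after Ub-CHOP2 cleavage activates the enterokinase reporter on its substrate; USP2 core 10nM, Ub-CHOP2 and substrate 25nM each, 30min compound preincubation then 60min RT; data normalized to NEM, curves fitted.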
PI5P4Ka inh: qHTS for Inhibitors of phosphatidylinositol 5-phosphate 4-kinase (PI5P4K); Phosphatidylinositol 5-phosphate 4-kinase type-2 alpha (Homo sapiens), P48426; PI5P4Kalpha enzyme, ADP-Glo luminescence, 60 min; active compounds read low; max response, %; hit rate 1.2% among 330,000; active means max response of -50% or lower; inconclusive means between -30% and -50%; inactive means -30% or higher; further: value at the top dose of about 77 µM
Target sequence (P48426 whole entry, looked up): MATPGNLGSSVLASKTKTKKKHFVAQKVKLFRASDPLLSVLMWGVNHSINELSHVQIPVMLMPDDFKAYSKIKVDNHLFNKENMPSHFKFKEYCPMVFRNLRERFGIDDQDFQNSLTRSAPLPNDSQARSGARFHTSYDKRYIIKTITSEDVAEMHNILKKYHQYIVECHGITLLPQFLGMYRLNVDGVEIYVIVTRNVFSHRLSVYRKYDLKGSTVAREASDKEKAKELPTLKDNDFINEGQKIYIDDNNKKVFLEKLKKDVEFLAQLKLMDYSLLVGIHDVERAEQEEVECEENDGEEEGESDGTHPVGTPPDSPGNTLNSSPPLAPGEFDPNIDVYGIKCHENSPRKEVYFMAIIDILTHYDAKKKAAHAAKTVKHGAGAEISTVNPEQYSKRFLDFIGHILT
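Compounds were pin-transferred onto PI5P4Kalpha and substrate in HEPES pH 7.4 buffer with EGTA, CHAPS and 5% DMSO. ATP (5 microM final) started the reaction, which ran 60 minutes at room temperature before ADP-Glo detection.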
USP1-UAF1 inh: Inhibitors of USP1/UAF1: Primary Screen; Potency, µM (top dose mostly 57.1 µM), for the others: at the highest dose activity change, negative = inhibition, usual class: inhibitors; hit rate 0.23% among 390,000; recombinant USP1/UAF1, Ub-Rhodamine cleavage fluorescence; further: potency means the concentration at half of the fitted maximal effect; nearly all actives have a fitted effect of over 60% in size
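USP1/UAF1 complex at 1 nM was preincubated with compound for 15 min at room temperature, then Ub-Rho substrate (150nM final) was added. Fluorescence (480/540 nm) was read kinetically, 6 reads every 60 seconds.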
WRN helicase inh: qHTS for Inhibitors of WRN Helicase; Bifunctional 3'-5' exonuclease/ATP-dependent helicase WRN (Homo sapiens), Q14191; hit rate 0.46% among 360,000; Potency, µM (doses to about 114 µM), for inactives: top-dose activity change, negative = inhibition, usual class: inhibitors; WRN helicase unwinding, fluorescent forked duplex, kinetic; further: potency means the concentration at half of the fitted maximal effect; nearly all actives have a fitted effect of over 55% in size
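Kinetic fluorescence helicase assay: unwinding of a quenched forked DNA duplex (100 nM final) with 2 mM ATP final raises red fluorescence (525/598 nm). Compounds sat 15 min at room temperature with 20 nM WRN beforehand.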
PLK1 PBD inh: qHTS for Inhibitors of PLK1-PDB (polo-like kinase 1 - polo-box domain): Primary Screen. Plk1 PBD binding of FITC phosphopeptide, fluorescence polarization. AID 720504, 2013. hit rate 2.8% among 360,000. Serine/threonine-protein kinase PLK1 (Homo sapiens), P53350. Potency, µM, for inactives: max response, negative = inhibition, hits mostly inhibitors; further: potency means the concentration at half of the fitted maximal effect; series mostly up to about 57 µM; nearly all actives have a fitted effect of over 65% in size
* marks the source's active call; other numbers are inactive results; [ ] = another dose, or the depositor's remark. Unless noted, the call rests on the fitted dose curve; in most records, active means well fitted curve in the direction sought with a large enough effect; inconclusive means small, poorly fitted or top-dose-only effect, or another doubt; inactive means no such curve, though single readings can be large; an effect the other way counts as inactive or inconclusive. Unless noted, on the % scale 0 is the no-effect control and ±100 the full control effect.

How did CC1=C(C)NC(=S)SC1 do in these assays?
USP2a block: 1%; PI5P4Ka inh: 5; USP1-UAF1 inh: -24%; WRN helicase inh: -18%; PLK1 PBD inh: 27µM*

How did Cc1sc2c(c1C)c(=O)n(-c1cccc(C(F)(F)F)c1)c(=O)n2Cc1ccccc1C#N do in these assays?
USP1-UAF1 inh: -18%

Results for Cc1sc(N/N=C/c2ccco2)nc1-c1ccccc1 ?
USP2a block: -2%; PI5P4Ka inh: -9; USP1-UAF1 inh: -16%; WRN helicase inh: 3%; PLK1 PBD inh: -6%

How did Cc1sc(-n2c(C)cc(/C=C3\SC(=S)NC3=O)c2C)c(C#N)c1C do in these assays?
USP2a block: -9%; USP1-UAF1 inh: inconclusive; WRN helicase inh: 56µM*; PLK1 PBD inh: 30µM*

What do the screens show for `N#C/C(=C\c1ccc(O)c(Br)c1)C(=O)NCc1ccccc1`?
USP2a block: -6%; PI5P4Ka inh: -30; USP1-UAF1 inh: -7%; WRN helicase inh: -12%; PLK1 PBD inh: 4%

What do the screens show for `Cc1ccccc1-n1nnnc1SC1CCOC1=O` (stereo unspecified)?
USP2a block: -2%; PI5P4Ka inh: 6; USP1-UAF1 inh: -22%; WRN helicase inh: -6%; PLK1 PBD inh: -15%

What do the screens show for `O=C(CC12CC3CC(CC(C3)C1)C2)NCc1ccc(F)cc1`?
USP2a block: 1%; PI5P4Ka inh: -6; USP1-UAF1 inh: 5%; WRN helicase inh: 5%; PLK1 PBD inh: 30µM*

How did O=C(/C=C/c1ccccc1)OCCCCN=C1NS(=O)(=O)c2ccccc21 do in these assays?
USP2a block: 0%; PI5P4Ka inh: inconclusive; USP1-UAF1 inh: inconclusive; WRN helicase inh: -33%; PLK1 PBD inh: 27µM*

What do the screens show for `Cc1nc(-c2ccc(Cl)cc2)sc1CCNC(=O)c1ccc(C(F)(F)F)cc1`?
USP1-UAF1 inh: -4%

What do the screens show for `Cc1cccc(NC2=CC(c3cccc(Br)c3)N(c3cccc(C)c3)C2=O)c1` (stereo unspecified)?
USP1-UAF1 inh: -19%

What do the screens show for `Cc1cc(C)c2c(=O)n(CC(=O)NC3CCCC3)sc2n1`?
USP2a block: 0%; PI5P4Ka inh: -64*; USP1-UAF1 inh: -12%; WRN helicase inh: 2%; PLK1 PBD inh: 1.9µM*

How did O=c1c2ccccc2sn1-c1cc(S(=O)(=O)N2CCOCC2)ccc1N1CCOCC1 do in these assays?
USP2a block: -2%; USP1-UAF1 inh: -6%; WRN helicase inh: inconclusive; PLK1 PBD inh: 0.84µM*

What do the screens show for `FCCCOc1ccc(-c2nccc(-c3ccccn3)n2)cc1`?
USP2a block: 3%; PI5P4Ka inh: 14; USP1-UAF1 inh: -19%; WRN helicase inh: -2%; PLK1 PBD inh: -11%

What do the screens show for `O=C(Nc1ccc(Nc2ccccc2)cc1)c1c(F)c(F)c(F)c(F)c1F`?
USP2a block: 1%; PI5P4Ka inh: 1; USP1-UAF1 inh: -11%; WRN helicase inh: -11%; PLK1 PBD inh: -8%

Results for CCCCNC(=O)n1c(SC)nc2ccccc21 ?
USP2a block: -1%; PI5P4Ka inh: -1; USP1-UAF1 inh: 5%; WRN helicase inh: -5%; PLK1 PBD inh: inconclusive

Results for O=C(CSc1nc2c([nH]c3ccccc32)c(=O)n1-c1ccccc1)N1CCCC1 ?
USP1-UAF1 inh: -4%

Results for COC(=O)c1ccc(-c2nc(O)c(C)s2)cc1 ?
USP2a block: 3%; PI5P4Ka inh: -30; USP1-UAF1 inh: -23%; WRN helicase inh: 2%; PLK1 PBD inh: 7.5µM*

How did CC(C)NC(=O)C1CCC(Cn2c(=O)c3sccc3n(CC(=O)N3CCCC3)c2=O)CC1 (stereo unspecified) do in these assays?
USP1-UAF1 inh: -24%

How did CN(C)C(=O)CCN1CCOCC1 do in these assays?
USP2a block: 1%; PI5P4Ka inh: -2; USP1-UAF1 inh: -7%; WRN helicase inh: -15%[57.1 µM]; PLK1 PBD inh: 24µM*

What do the screens show for `CC(C)(C)OC(=O)N1C[C@H](O)C[C@H]1C(=O)OCC(=O)c1ccc([N+](=O)[O-])cc1`?
USP2a block: 0%; PI5P4Ka inh: 0; USP1-UAF1 inh: -9%; WRN helicase inh: -9%; PLK1 PBD inh: 21µM*

Results for Cc1ccc(CN2CCN(C3CCN(S(=O)(=O)N(C)C)CC3)C(=O)C2=O)cc1 ?
USP1-UAF1 inh: -21%

How did N#Cc1ccc(N2CCOCC2)c([N+](=O)[O-])c1 do in these assays?
USP2a block: 1%; PI5P4Ka inh: -26; USP1-UAF1 inh: -16%; WRN helicase inh: 7%; PLK1 PBD inh: 15µM*

What do the screens show for `Cc1ccc(S(=O)(=O)c2nnn3c2nc(N2CCN(c4ccc(F)cc4)CC2)c2cc(Cl)ccc23)cc1C`?
USP1-UAF1 inh: -3%

Results for CCS(=O)(=O)N1CCc2cc(C(=O)NCc3ccccc3OC)ccc21 ?
USP1-UAF1 inh: -10%

What do the screens show for `O=C(O)c1cccc2c1C(=O)c1ccccc1-2`?
USP2a block: -5%; PI5P4Ka inh: -4; USP1-UAF1 inh: -19%; WRN helicase inh: -1%; PLK1 PBD inh: -13%

Results for O=C1C(Cl)=C(Nc2cccc(O)c2)C(=O)N1Cc1ccccc1 ?
USP2a block: 4%; PI5P4Ka inh: -16; USP1-UAF1 inh: -25%; WRN helicase inh: inconclusive; PLK1 PBD inh: 27µM*

How did O=C1C(c2ccccc2)SC(=Nc2ccccc2)N1S(=O)(=O)c1ccccc1 (stereo unspecified) do in these assays?
USP2a block: 0%; PI5P4Ka inh: -24; USP1-UAF1 inh: -3%; WRN helicase inh: -10%; PLK1 PBD inh: 17µM*

What do the screens show for `O=C1c2ccccc2-c2onc3ccc(NCCCn4ccnc4)c1c23`?
USP2a block: inconclusive; USP1-UAF1 inh: 28µM*; WRN helicase inh: 32µM*; PLK1 PBD inh: 1.5µM*

What do the screens show for `COc1ccc(N2C(=S)N(C(=O)c3ccccc3)C(=Nc3ccccc3)C2=Nc2ccccc2)cc1`?
USP1-UAF1 inh: -20%; WRN helicase inh: -4%; PLK1 PBD inh: 21µM*
